Screening results (PubChem)
Shown are actives, neighbours in structure and some others; about 11% of the full set was active somewhere.
G9a inh = inhibitors of human histone lysine methyltransferase G9a | Q96KQ7 | G9a H3K9 monomethylation, AlphaScreen, 2 h | Potency, µM (highest dose often 102 µM), inactives show at the top dose activity, negative = inhibition, hits mostly inhibitors | 350,000 tested, 8.8% active; also: potency is read from the fitted curve at half-maximal effect; nearly all actives have a fitted effect of over 75% in size
Target sequence (Q96KQ7 913-1193 limits assumed): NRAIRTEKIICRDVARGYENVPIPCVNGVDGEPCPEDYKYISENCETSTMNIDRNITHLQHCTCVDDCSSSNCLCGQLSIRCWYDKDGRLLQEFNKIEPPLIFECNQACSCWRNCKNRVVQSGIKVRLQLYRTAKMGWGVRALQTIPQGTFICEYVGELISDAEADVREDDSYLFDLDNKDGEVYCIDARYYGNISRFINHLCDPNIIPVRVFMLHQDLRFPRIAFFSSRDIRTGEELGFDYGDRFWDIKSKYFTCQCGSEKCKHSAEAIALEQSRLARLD
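Signal arises when biotinylated H3K9 peptide, once monomethylated, bridges streptavidin donor and antibody-captured acceptor beads. Enzyme at 20 nM was preincubated 15 min with test compounds; peptide 500 nM and SAM 20 uM then reacted for 2 h.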
Tau fluor cs = counter-screen for tau fibril formation inhibitors. tau K18 P301L Alexa594 fluorescence, heparin fibrillization. Potency, µM (top dose mostly 57.7 µM), without a hit: at the top dose activity change, negative = decrease. 280,000 tested, 0.93% active. AID 1463; also: potency is read from the fitted curve at half-maximal effect; nearly all actives have a fitted effect of over 55% in size
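Human K18 P301L tau (15 uM unlabeled plus 0.24 uM Alexa 594-labeled, final) in 100 mM sodium acetate pH 7 was mixed with compound and 20 uM heparin and incubated 6 hr at 37 C.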
Tau ThT inhib = tau fibrillization inhibition (ThT binding); Potency, µM (highest dose often 57.4 µM), for the others: top-dose activity, negative = inhibition, actives largely listed as inhibitors; P10636; 270,000 tested, 2.1% active; recombinant tau K18 P301L (four-repeat tau fragment), heparin-induced fibrillization, ThT fluorescence; also: potency is read from the fitted curve at half-maximal effect; nearly all actives have a fitted effect of over 55% in size
Target sequence (P10636 561-689 P618L limits assumed): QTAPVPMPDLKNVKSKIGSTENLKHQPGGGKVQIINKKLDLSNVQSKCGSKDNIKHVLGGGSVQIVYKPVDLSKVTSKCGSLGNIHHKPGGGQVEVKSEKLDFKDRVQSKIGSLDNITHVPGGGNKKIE
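In this qHTS, human K18 P301L tau is incubated with compound and heparin for 6 hr at 37 C, and Thioflavin T fluorescence then reports fibril load.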
Sfp PPTase inh = Sfp phosphopantetheinyl transferase inhibition; Biochemical Sfp PPTase activity, qHTS; Potency, µM, for inactives: largest response in the series, negative = inhibition, usual class: inhibitors; 310,000 tested, 3.5% active;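 also: the enzyme is Sfp with the accession as filed and its product quenches rhodamine fluorescence; potency is read from the fitted curve at half-maximal effect; 0% = enzyme reaction without inhibitor and -100% = no enzyme wells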
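Fluorescence-quenching assay: 15 nM Sfp-PPTase preincubated 15 min at room temperature with compound, then 5 uM rhodamine-CoA and 12.5 uM BHQ-2-labelled YbbR peptide added. Fluorescence (ex 525/em 598 nm) read at start and after 30 min; difference gives rate.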
Coupling enz = inhibits coupling enzyme system, counter-screen for aldolase hits. coupling enzyme system counterscreen, AmpLite Red fluorescence. activity change, negative = inhibition, % at 58.2 µM, hits read low. 290,000 tested, 0.67% active. AID 2472; in the data active = activity change below about -30%
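First, compound is pin-transferred into glyceraldehyde-3-phosphate coupling-enzyme reagent at 57.5 uM final and held 10 min at RT. Next, substrate, coupling system and AmpLite Red are added. After 20 min RT, fluorescence (525/598 nm) is read.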
Tau fibril FP = tau fibrillization inhibition (FP); P10636; K18 P301L tau heparin fibrillization, Alexa594 FP, 6 h; Potency, µM (series often up to 57.7 µM), inactives show at the top dose activity, negative = inhibition, actives largely listed as inhibitors; 280,000 tested, 0.39% active; also: potency is read from the fitted curve at half-maximal effect; nearly all actives have a fitted effect of over 55% in size
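K18 P301L tau (15 uM unlabeled/0.24 uM Alexa 594-labeled, final) + compound + heparin 20 uM final; 100 mM NaOAc pH 7; 6 hr 37 C; ThT 30 uM final added, 1 hr RT; FP ex 555/em 632 nm.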
The depositor's hits bear a star; ? = inconclusive; . = not tested or not shown; [ ] = dose if it differs, or a comment. Unless noted, calls follow the shape of the dose curve; as a rule, active = well fitted curve in the direction sought with a large enough effect; inconclusive = small, poorly fitted or top-dose-only effect, or another doubt; inactive = no such curve, though single readings can be large; an effect the other way counts as inactive or inconclusive. Unless noted, % is scaled to controls: 0 for no effect and ±100 for the full control effect.

SMILES	G9a inh	Tau fluor cs	Tau ThT inhib	Sfp PPTase inh	Coupling enz	Tau fibril FP
Cc1nn(CC(=O)N(C)c2c(N)n(Cc3ccccc3)c(=O)[nH]c2=O)c(C)c1[N+](=O)[O-]	10.3%[12.7 µM]	.	.	.	.	.
CCS(=O)(=O)c1ncc(N(Cc2ccco2)Cc2ccccc2F)c(C(=O)Nc2cccc(Cl)c2)n1	-3.5%[59 µM]	-8.7%	7.7%	.	.	?
CCC1CN(C(=O)N2CCC(C(=O)NCCCc3ccccc3)CC2)c2ccccc2O1 (stereo not drawn)	-44.1%[59 µM]	8.91µM*[quencher]	-19.0%	.	.	13.4%
COc1ccc(S(=O)(=O)Nc2nnc(CC(C)(C)C)s2)cc1	35.5µM*	3.6%	-5.1%	-2.9%	2.6	1.2%
CC1CC(C)(C)NC(=S)N1CCC(=O)NCc1ccc(F)cc1 (stereo not drawn)	39.8µM*	2.0%	-1.2%	10.2%	0.4	-8.3%
COc1ccccc1CNC(=O)CCn1c(=O)c2cccn2c2cccnc21	-31.7%[59 µM]	11.1%	7.6%	.	.	3.4%
CCN(CC)c1ccc(NC(=O)C2COc3ccc(OC)cc3C2)c(C)c1 (stereo not drawn)	7.94µM*	-20.3%	?	.	.	10.8%
Cc1cccc(-n2c(-c3ccco3)n[nH]c2=S)c1	2µM*	-3.5%	-11.9%	-14.6%	-5.2	9.4%
COc1ccccc1NC(=O)c1cc(OC)c(OC)cc1[N+](=O)[O-]	10.3%	2.3%	-1.4%	-1.7%	0.9	-1.3%
COc1ccc(Cl)cc1C(Nc1cccnc1)c1ccc2cccnc2c1O (stereo not drawn)	3.98µM*	-21.3%	28.2µM*	-14.8%	-5.8	?
C#CCOCCOCCOCCNc1nc(N2CCN(C(=O)[C@H](CCCCN)n3cc([C@@H](N)CO)nn3)CC2)nc(N2CCN(C(=O)[C@H](Cc3ccc(O)cc3)n3cc([C@@H](N)CC(C)C)nn3)CC2)n1	?	7.5%	?	6.0%	0.2	8.3%
CC(=O)N1CC=CC1(CC(C)C)C(=O)NCc1ccc(C)o1 (stereo not drawn)	.	-8.3%	?	44.7µM*	4.7	-19.7%
CCN(Cc1ccncc1)Cc1c(O)ccc2ccccc12	1.41µM*	?	?	-3.3%	-33.2*	-14.2%
O=C(NC(=S)NNC(=O)c1ccco1)c1ccccc1	25.1µM*	.	.	6.1%	.	.
CC(=O)N(CCC(c1ccco1)C(C)C)Cc1ccc(Cl)cc1 (stereo not drawn)	14.3%	-5.5%	-14.8%	-19.5%	4.4	1.3%
Cc1cc(C(=O)NCc2ccccc2Cl)c2c(C)nn(-c3ccccc3)c2n1	-15.4%[59 µM]	-27.1%	-5.5%	.	.	-13.5%
Cc1ccccc1-n1nc2c(c1NC(=O)c1ccc(Br)o1)CSC2	44.7µM*	1.4%	-15.1%	?	-9.4	?
CCn1c(=O)n(CC)c2cc(NC(=O)CSc3ccc([N+](=O)[O-])cn3)ccc21	-4.7%	.	.	6.1%	3.3	.
COc1ccc(S(=O)(=O)Cc2ccc(C(=O)O)o2)cc1	-34.7%	.	.	18.2%	-2.4	.
Cc1ccc(NC(=O)CSCn2nnc3c(=O)[nH]c(Cc4ccc(F)cc4)nc32)c(C)c1	-44.5%[59 µM]	-15.0%	-12.2%	.	.	-7.0%
Cc1ccccc1C(=O)NCCCNC(=O)c1ccccn1	50.1µM*	.	.	12.7%	-0.5	.
COc1ccc(Cc2nnc(NC(=O)c3cc(OC)c(OC)c(OC)c3)s2)cc1	3.7%	.	.	8.8%	2.2	.
Cc1cc(C(=O)O)ccc1-n1c(C)cc(/C=C(/C#N)C(=O)Nc2ccccc2)c1C	.	4.3%	-6.2%	-14.3%	-1.3	2.6%
COc1ccc(NC(=O)c2csnn2)cc1	?	-20.3%	?	.	.	-3.2%
CC(CSC(=O)c1ccccc1)C(=O)N1C[C@@H](Sc2ccccc2)C[C@H]1C(=O)O (stereo partly drawn)	-32.0%[12.7 µM]	.	.	20.4%	.	.
SMILES	G9a inh	Tau fluor cs	Tau ThT inhib	Sfp PPTase inh	Coupling enz	Tau fibril FP
Cc1ccc(-c2nn(-c3ccccc3)cc2C(=O)Nc2ccc(C)c(S(=O)(=O)N3CCOCC3)c2)cc1	-2.5%[59 µM]	?	-0.7%	13.7%	-0.4	15.8µM*
COc1cc(C2C3=C(CCCC3=O)Nc3[nH]n(-c4ccccc4)c(=O)c32)cc(OC)c1OC (stereo not drawn)	?	-5.0%	-13.0%	-1.3%	-0.1	9.1%
CC(=O)Nc1ccc(S(=O)(=O)N(Cc2ccco2)Cc2cc3ccccc3[nH]c2=O)cc1	35.5µM*	.	.	1.4%	.	.
COc1ccc(NC(=O)CC2C(=O)N(c3ccc(F)cc3)C(=O)N2Cc2ccco2)cc1 (stereo not drawn)	-26.5%[59 µM]	-5.1%	4.5%	.	.	1.3%
C=CCOC(=O)C1=C(C)NC(C)=C(C(=O)OCC=C)C1c1ccco1	?	-21.1%	4.3%	0.6%	-0.6	-0.4%
CN(C)c1ccc(/C=C2\N=C(c3ccc(Cl)c([N+](=O)[O-])c3)NC2=O)cc1	.	?	0.891µM*	-2.7%	-1.0	-15.0%
Cc1ccccc1NC(=O)CN1C(=O)S/C(=C\c2ccc(-c3cccc(C(=O)O)c3C)o2)C1=O	20µM*	-1.2%	3.6%	-29.9%	0.2	3.5%
COCCCNC(=O)c1cc2cc(S(=O)(=O)N3CCCCC3)ccc2n1C	2.5%[59 µM]	-7.0%	-0.1%	.	.	-3.9%
COc1ccc(OC)c(NC(=O)c2cccc(Cn3cc(Br)c([N+](=O)[O-])n3)c2)c1	2.51µM*	?	-8.7%	-11.7%	-1.2	5.1%
O=c1[nH]c(-c2ccccc2)c(-c2ccccc2)nc1[N+](=O)[O-]	50.1µM*	.	.	-21.4%	-2.7	.
CC(=O)Nc1nonc1-c1nnc(SCC(=O)Nc2cc(C)cc(C)c2)n1C	0.3%[59 µM]	-5.8%	-11.5%	.	.	-4.4%
COc1ccc(C(=O)N/C(=C\c2ccc3c(c2)OCO3)C(=O)Nc2cccc(C(=O)O)c2)cc1	?	-5.1%	-6.3%	11.6%	13.4	-0.9%
Cc1ccccc1NC(=O)CN1CCN(Cc2ccccc2)CC1	-2.7%	.	.	19.2%	2.6	.
COCCCN1C2=C(C(=O)CC(C)(C)C2)C(c2ccc(OC)c(OC)c2)C2=C1CC(C)(C)CC2=O	70.8µM*	.	.	24.7%	-3.2	.
N[C@@H](Cc1ccc(O)c(I)c1)C(=O)O	6.6%	-6.6%	-4.2%	-6.4%	5.0	3.4%
CCCn1cnc2c(N)c(C)c(C)cc21	1.78µM*	-9.0%	-13.6%	6.9%	-2.1	4.4%
Cn1c(=O)c2c(nc(NN=C3CCCCC3)n2C)n(C)c1=O	50.1µM*	?	?	-25.1%	-11.9	?
O=C1CN(C(=O)c2ccc(S(=O)(=O)N3CCCCC3)cc2)C(c2ccc(F)cc2)c2cc(F)ccc2N1 (stereo not drawn)	-10.1%[59 µM]	-11.4%	-7.7%	.	.	-3.5%
CCOC(=O)c1sc(NC(=O)CCN2CC(C)OC(C)C2)c(C(=O)OCC)c1C (stereo not drawn)	44.7µM*	-14.6%	-11.3%	18.1%	0.0	-2.9%
